# Tau fibril ThT – tau fibrillization inhibition (ThT binding) | recombinant tau K18 P301L, heparin-induced fibrillization, ThT fluorescence | hit rate 2.1% among 270,000 | Potency, µM (titrated, usually from 57.4 µM), usual class: inhibitors | P10636; also: nearly all actives have a fitted effect of over 55% in size
# Target sequence (P10636 561-689 P618L limits assumed): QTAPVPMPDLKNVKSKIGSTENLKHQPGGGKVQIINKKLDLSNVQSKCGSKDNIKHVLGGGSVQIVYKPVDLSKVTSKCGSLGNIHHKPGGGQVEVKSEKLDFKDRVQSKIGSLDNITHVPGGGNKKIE
#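 Heparin-induced (20 uM) aggregation of recombinant human K18 P301L tau, 15 uM unlabeled with 0.24 uM labeled, pH 7 acetate buffer, 6 hr at 37 C with compound. Fibrils quantified by 30 uM ThT fluorescence after 1 hr ambient incubation.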
# HPGD block – blocks human HPGD enzyme activity. purified HPGD, NADH fluorescence kinetic, PGE2 substrate. P15428. Potency, µM, usual class: inhibitors. hit rate 4.3% among 150,000; active = well fitted inhibition curve with a large enough effect, not every such curve was filed as active; inconclusive = small, poorly fitted or top-dose-only effect, or another doubt; inactive = no such curve, though single readings can be large or run the other way
#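 NADH formation kinetics: reaction with 30 uM PGE2 and 1 mM NAD+ (final), 20 nM enzyme, Tris-HCl pH 8 with Tween 20, after 15 min compound preincubation at room temperature. Fluorescence change, last versus first of five reads.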
# Tau fluor counter – counter-screen for tau fibril formation inhibitors | hit rate 0.93% among 280,000 | Potency, µM (highest dose often 57.7 µM) | tau K18 P301L (four-repeat tau fragment) Alexa594 fluorescence, heparin fibrillization | AID 1463; also: nearly all actives have a fitted effect of over 55% in size
#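 Human K18 P301L tau (15 uM unlabeled plus 0.24 uM Alexa 594-labeled, final) in 100 mM sodium acetate pH 7 was mixed with compound and 20 uM heparin and incubated 6 hr at 37 C.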
# ALDH1A1 block – inhibitors of human aldehyde dehydrogenase 1A1; P00352; AID 1030; hit rate 7.3% among 220,000; Potency, µM (doses to about 75.3 µM), hits mostly inhibitors; Purified ALDH1A1, NADH fluorescence, propionaldehyde substrate; active = well fitted inhibition curve with a large enough effect, not every such curve was filed as active; inconclusive = small, poorly fitted or top-dose-only effect, or another doubt; inactive = no such curve, though single readings can be large or run the other way
# NPSR antagonist – blocks cAMP signaling of the human neuropeptide S receptor | CHO-NPSR cells, cAMP TR-FRET, antagonist mode | hit rate 1% among 220,000 | AID 1461 | Q6W5P4 | Potency, µM (titrated, usually from 38.3 µM), hits mostly inhibitors; also: nearly all actives have a fitted effect of over 50% in size
# Target sequence (Q6W5P4 whole entry, looked up): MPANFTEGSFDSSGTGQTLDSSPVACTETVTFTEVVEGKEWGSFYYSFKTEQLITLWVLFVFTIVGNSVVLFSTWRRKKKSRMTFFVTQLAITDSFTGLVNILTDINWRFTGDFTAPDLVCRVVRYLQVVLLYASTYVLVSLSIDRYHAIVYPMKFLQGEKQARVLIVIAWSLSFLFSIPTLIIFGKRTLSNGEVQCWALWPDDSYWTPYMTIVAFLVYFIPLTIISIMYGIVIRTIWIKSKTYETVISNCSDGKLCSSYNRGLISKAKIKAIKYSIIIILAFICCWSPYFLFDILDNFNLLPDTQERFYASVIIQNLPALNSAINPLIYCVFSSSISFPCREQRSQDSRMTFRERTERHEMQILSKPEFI
# Tau FP inhib – inhibitors of human tau fibril formation. P10636. K18 P301L tau heparin fibrillization, Alexa594 FP, 6 h. Potency, µM (highest dose often 57.7 µM), most hits filed as inhibitors. hit rate 0.39% among 280,000. AID 1468; also: nearly all actives have a fitted effect of over 55% in size
#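 Compound effects on tau fibrillization are measured by Alexa 594 fluorescence polarization (ex 555, em 632 nm). K18 P301L tau is used at 15 uM with 0.24 uM labeled tracer, and 20 uM heparin induces aggregation over 6 hr at 37 C.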
# A number is an active result; – = inactive; ? = inconclusive; · = no result shown; ! = not confirmed by another sample; [ ] = another dose, or the depositor's remark. In the library only some 9.5% were active in any assay of this set; here they are far more common. Unless noted, calls follow the shape of the dose curve; as a rule, active = well fitted curve in the direction sought with a large enough effect; inconclusive = small, poorly fitted or top-dose-only effect, or another doubt; inactive = no such curve, though single readings can be large; an effect the other way counts as inactive or inconclusive.
SMILES,Tau fibril ThT,HPGD block,Tau fluor counter,ALDH1A1 block,NPSR antagonist,Tau FP inhib
c1ccc2sc(SN3CCOCC3)nc2c1,–,14µM,–,4µM,–,–
CNC(=O)c1c(NC(=O)C(C)C)sc2c1CCC2,·,·,–,·,–,–
Cc1noc(C)c1C(=O)Nc1sc2c(c1C(N)=O)CCCCC2,–,?,–,7.9µM,–,–
CCN(CC)C(=O)CC(c1ccc(F)cc1)c1ccco1 (stereo not drawn),?,20µM,–,?,–,–
CCc1ccccc1N1CSC2=C(C#N)C(c3cc(OC)c(OC)cc3OC)CC(=O)N2C1 (stereo not drawn),28.2µM,7.94µM,–,?,–,?
Nc1nnc(SCC(=O)N2CCc3ccccc32)n1-c1ccccc1,–,–,–,–,–,–
Cc1ccc(C)c(CN2CCCNC2=O)c1,–,?,–,?,–,–
Cc1onc(C(=O)N2CCOCC2)c1[N+](=O)[O-],–,·,–,25.1µM,–,–
O=C(O)/C=C/C(=O)c1ccc(O)cc1,?,·,–,14.1µM,–,?
Cc1ccc(OCCCCNC(C)(C)C)c([N+](=O)[O-])c1,–,–,–,13µM,–,–
Cc1ccc(-n2nc3c(c2NC(=O)c2c(-c4ccccc4Cl)noc2C)CSC3)cc1,–,–,–,–,–,–
Cc1c(N=NC2=C(O)CC(C)(C)CC2=O)c(=O)n(-c2ccccc2)n1C,–,·,–,10µM,–,–
Clc1ccc(Cc2nnc(-c3ccccc3Br)o2)cc1,–,20µM,–,–,–,–
CN1/C(=C\C(=O)Nc2ccc(Cl)cc2)C(C)(C)c2ccccc21,?,–,12.6µM[quencher],–,–,–
CS(=O)(=O)c1ccc2c(c1)sc1nc(=O)c(/C=C3/C=CC(=O)C(O)=C3)c(N)n12,4µM,·,?,13µM,–,–
Cn1c(=O)[nH]c(=O)c2c1nc(Sc1ccccc1)n2CCc1ccccc1,–,–,–,–,–,–
CCOC(=O)c1ccc(NC(=O)CC2Nc3cc(C)c(C)cc3NC2=O)cc1 (stereo not drawn),?,·,14.1µM[quencher],·,·,–
COc1ccc(S(=O)(=O)NCC2CCCN(C(=O)c3cccnc3)C2)cc1 (stereo not drawn),–,·,–,?,–,–
COc1ccc(C(=O)N/C(=C\c2ccco2)C(=O)NCCCn2ccnc2)cc1,–,–,–,–,–,–
Cc1ccc(C(=O)N/C(=C\c2ccco2)C(=O)NCCCn2ccnc2)cc1C,?,–,–,25.1µM,–,–
Cc1ccc(NC(=O)CN2C(=O)N/C(=C/c3cccn3-c3ccc(C(=O)O)cc3)C2=O)cc1,–,25µM,–,–,–,–
Cc1ccccc1Cn1cnc2c(nnn2Cc2ccc(F)cc2)c1=O,–,–,–,–,–,–
COc1ccc(-c2c(C)nn3c(C(F)(F)F)cc(C)nc23)cc1OC,?,·,–,·,·,–
CCOc1ccc(-c2cn3c(n2)sc2cc(C(=O)NCCc4ccc(OC)c(OC)c4)ccc23)cc1,?,·,–,·,·,–
CCN(CC)c1cc(C)c2cc(NC(=O)/C=C/c3ccccc3OC(C)C)ccc2n1,?,·,7.9µM[quencher],·,·,?
SMILES,Tau fibril ThT,HPGD block,Tau fluor counter,ALDH1A1 block,NPSR antagonist,Tau FP inhib
CCOC(=O)NC(=O)COC(=O)Cc1cc(OC)c(OC)c(OC)c1,–,–,–,?,–,–
CCN(CC)S(=O)(=O)c1cccc(C(=O)N2CCCCC2)c1,–,–,–,–,–,–
Nc1ccc2c(c1)C(=O)C(=O)c1ccccc1-2,–,2.24µM,–,2.24µM,10µM,–
Cc1ccc(NC(=O)C2=C(O)c3sccc3N(C)S2(=O)=O)cc1,–,–,–,–,–,–
Cc1ccc(NC2=C(Cl)C(=O)OC2NC(=O)c2ccccc2)cc1 (stereo not drawn),–,–,–,–,–,–
COc1ccc(-c2nc(SCC(=O)NC3CCCC3)c(-c3ccccc3)[nH]2)cc1OC,?,·,14µM[quencher],·,·,?
COc1cc2[nH]c(=O)n(CCCCCC(=O)N3CCN(c4ccc(Cl)cc4)CC3)c(=O)c2cc1OC,?,·,–,·,·,–
COC(=O)c1cc(NS(=O)(=O)c2cc(Br)cc3c2N(C(C)=O)CC3)cc(C(=O)OC)c1,–,·,–,·,·,–
CCOc1cc(/C=N/N2C(=O)NC3(CCCCC3)C2=O)cc(Br)c1O,–,·,–,15µM,–,–
CC(C)(C)n1cnc2cc(NS(=O)(=O)c3ccccc3)ccc21,–,?,–,–,–,–
COc1ccc2c(CNCc3cccs3)c(C(=O)O)n(Cc3ccc(C)cc3)c2c1,–,·,–,·,·,–
Cc1cc(=O)c2cc(C(=O)Nc3ccc(F)cc3)ccc2[nH]1,–,·,–,·,·,–
Cc1ccsc1C1NC(=O)c2c(sc3c2CCN(C)C3)N1 (stereo not drawn),?,?,–,?,–,?
O=C1/C(=C/c2ccco2)SC(=S)N1c1cccnc1,16µM,·,?,·,–,?
Cc1c(C(=O)OCCOC(C)C)[nH]c2c1C(=O)CC(c1ccco1)C2 (stereo not drawn),–,–,–,25µM,–,–
Cc1cc(Cl)ccc1OCC(=O)n1cc(C(=O)c2cc(Cl)ccc2O)cn1,–,·,–,?,–,–
c1ccc(CNc2ccnc(-c3ccoc3)n2)cc1,?,–,–,–,·,–
CCn1c(SCC(=O)NC2CCS(=O)(=O)C2)nnc1-c1ccccc1 (stereo not drawn),–,·,–,–,–,–
CCn1cc(C(=O)NCc2ccco2)c(=O)c2cc(S(=O)(=O)N3CCc4ccccc4C3)ccc21,?,–,–,20µM,–,–
O=C(c1cnn(C(=O)c2ccc(O)cc2)c1)c1ccccc1O,?,·,–,?,–,–
COc1ccc(/C=C/C(=O)Nc2sc3c(c2C(N)=O)CCC(C)C3)cc1OC (stereo not drawn),?,·,–,·,·,–
CCc1ccc(CN2CCC(CO)(CC3CCCCO3)CC2)o1 (stereo not drawn),–,·,–,8.9µM,–,–
CCCCC[C@H](O)/C=C/[C@@H]1[C@H](C/C=C\CCCC(=O)O)[C@@H](O)C[C@H]1O,–,–,–,–,·,–
COC(=O)c1c(NC(=S)NC(=O)c2ccco2)sc2c1CCCC2,–,–,–,?,–,–
O=C1C(=O)c2ccc(-c3ccccc3)cc2-c2ccccc21,1.26µM,–,–,–,3.98µM,?
COC(=O)Oc1ccc(/C=N/NC(=O)CSCc2ccccc2Br)cc1OC,?,–,?,13µM,–,–
CC(CC(=O)NCc1ccc(Cl)cc1)CC1=NS(=O)(=O)c2ccccc2N1 (stereo not drawn),–,·,–,·,·,–
Oc1c(I)cc(Cl)c2cccnc12,?,–,?,25µM!,–,?
O=C(/C=C/c1ccccc1Cl)NCc1ccccc1,–,–,–,–,–,–
